Rows were chosen to be rich in hits. Some 0.8% of all compounds tested hit in one or more screens of this group.
TRPML1 agonist – agonists of human TRPML1 channel; AID 624414; Q9GZU1; TRPML1-expressing cells, Ca2+ dye fluorescence, FDSS; 410,000 tested, 0.12% active; activation, % (no concentration beside the values); in the data active means activation above about 50%; inconclusive means mostly about 30% to 49%; further: 0% is about no effect
Target sequence (Q9GZU1 whole entry, looked up): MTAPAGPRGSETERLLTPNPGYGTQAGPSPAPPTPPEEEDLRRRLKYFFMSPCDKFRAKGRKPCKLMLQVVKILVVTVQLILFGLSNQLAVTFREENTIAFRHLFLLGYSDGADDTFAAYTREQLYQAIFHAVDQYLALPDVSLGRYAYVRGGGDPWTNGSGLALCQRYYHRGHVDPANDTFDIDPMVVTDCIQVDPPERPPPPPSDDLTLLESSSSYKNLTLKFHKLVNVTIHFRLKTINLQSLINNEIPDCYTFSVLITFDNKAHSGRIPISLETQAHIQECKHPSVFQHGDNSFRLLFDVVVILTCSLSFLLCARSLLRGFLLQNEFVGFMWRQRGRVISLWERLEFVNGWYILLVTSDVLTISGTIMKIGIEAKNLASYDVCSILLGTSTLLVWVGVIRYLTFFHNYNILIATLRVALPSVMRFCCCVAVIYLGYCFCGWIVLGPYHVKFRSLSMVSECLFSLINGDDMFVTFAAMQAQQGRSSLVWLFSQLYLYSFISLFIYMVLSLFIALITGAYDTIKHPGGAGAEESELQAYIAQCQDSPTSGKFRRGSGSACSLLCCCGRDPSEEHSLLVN
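Agonist activity was taken from a 110 s kinetic Ca2+ dye read on the FDSS after pinning compounds onto TRPML1-DL cells. The cells were seeded at 1,500/well with Tet inducer, incubated about 16 h, then dye-loaded at room temperature.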
TRHR agonist – TRH receptor (human) agonism; P34981; activation, % at 2 µM; TRHR cells, calcium flux fluo-8, FDSS agonist mode; 360,000 tested, 0.18% active; in the data active means activation above about 30%; further: 0% is about no effect
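Agonist-mode FDSS calcium read (Ex 480/Em 530, 1 s cycles) in 1536-well TRHR cells with fluo-8 dye, after 10-cycle baseline and 23 nL compound addition; TRH at EC20 (10 nM final) added afterwards for the enhancer phase.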
GRP78 ERSR act – inducers of ER stress response in human glioma cells | U87-MG GRP78 promoter luciferase reporter, 16 h | Potency, µM, inactives show at the highest dose activation, actives largely listed as activators | 420,000 tested, 0.02% active; active means well fitted activation curve with a large enough effect; inconclusive means small, poorly fitted or top-dose-only effect; inactive means no such curve, though single readings can be large or run the other way; further: potency means the concentration at half of the fitted maximal effect; series mostly up to about 76 µM; % of control where 0% means no effect; nearly all actives have a fitted effect of over 35% in size
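Stably transfected U87-MG human glioma cells carrying a GRP78-based luminescent sensor were seeded at 1000 cells/well, pin-dosed with compounds and incubated 16 h. Luciferase reagent was then added, and end-point luminescence was read after 10 min at room temperature.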
TRPML1 inh – inhibitors of human TRPML1 channel | Q9GZU1 | 390,000 tested, 0.02% active | TRPML1-inducible cells, Ca2+ dye fluorescence, FDSS; hits give low values; inhibition of EC80 agonist-evoked calcium signal | AID 624415 | activity change, negative = inhibition, % (no concentration beside the values); in the data active means activity change below about -50%; inconclusive means between about -30% and that limit;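 further: stimulus is agonist 54-4 at its EC80 concentration; on the % scale 0 is the no-effect control and ±100 the full control effect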
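TRPML1-DL cells, Tet-induced overnight (~16 h, 37 °C) at 1,500 cells/well, were loaded with Ca8 no-wash dye plus quencher for 45-90 min at room temperature. Compounds were pinned during FDSS kinetic reading; agonist 54-4 at EC80 (4 uM final) then added.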
TRHR PAM – TRH receptor (human) allosteric enhancement; P34981; TRHR cells, fluo-8 calcium fluorescence, EC20 TRH enhancement; enhancement, % at 2 µM; 360,000 tested, 0.66% active; in the data active means enhancement above about 30%; further: 0% is about no effect
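TRHR-expressing cells loaded with fluo-8 calcium dye were read kinetically (ex 480/em 530) during compound addition, then stimulated with an EC20 of TRH (10 nM final). Enhancement of the Gq-mediated intracellular calcium response was scored.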
Numbers without * were called inactive; ? = inconclusive; nt = no result shown; ! = not active in a repeat.

SMILES	TRPML1 agonist	TRHR agonist	GRP78 ERSR act	TRPML1 inh	TRHR PAM
C/C(=N\NS(=O)(=O)c1ccccc1)c1ccccc1	-0.6	0.1	-2.2%	13.1	3.6
CCCc1cc(=O)oc2cc(C)c3c(C)coc3c12	2.8	0.0	-1.6%	-10.0	-0.3
CCC(C)NC(=O)CSc1nc2ccccc2c(=O)n1Cc1ccc(OC)cc1 (configuration not stated)	1.7	-0.5	1.6%	11.5	31.8*
COc1cc(OC)c(CN2CCOc3ccc(CN4CCC(O)CC4)cc3C2)c(OC)c1	nt	nt	-6.7%	nt	nt
O=[S+]([O-])(c1ccc2ncsc2c1)N1CCN([S+](=O)([O-])c2c(F)cccc2F)CC1	nt	0.8	nt	nt	-0.7
CCN(CC)c1ccc(/C=C(\C#N)C(N)=O)cc1	7.3	4.5	4.7%	-8.7	3.0
CCN(CC(=O)Nc1ccccc1OC)C(=O)CCc1ccccc1	-0.5	0.3	-2.5%	-6.6	39.5*
CSC1=N/C(=C\c2ccccc2C)C(=O)S1	0.6	0.9	-2.6%	-3.8	32.0*
O=C1c2ccccc2C(=O)N1Cc1ccco1	0.4	-0.1	-2.8%	11.2	-4.5
COc1ccc(N2CC(C(=O)N/N=C/c3cc([N+](=O)[O-])ccc3O)CC2=O)cc1 (configuration not stated)	0.4	-0.2	-2.4%	-11.4	38.7*
O=C(NCC1CCC2(CCN(Cc3cc4ccccc4o3)CC2)O1)c1ccccc1 (configuration not stated)	nt	nt	-4.0%	nt	nt
CC(=O)c1c(C)nc2ccc(Br)cc2c1-c1ccccc1	1.3	-1.7	5.5%	6.1	-9.4
Cc1cnc(-n2ncc(C(=O)NCCc3cccnc3)c2C)nc1-c1cccs1	nt	nt	-3.3%	nt	nt
Cc1cc2c(c(-c3ccc(Cl)cc3)c1)OC(CNC(=O)CCC(=O)N(C)C)C2 (configuration not stated)	nt	nt	0.1%	nt	nt
CC(C)OC(=O)CC(=O)c1sc2nc3c(cc2c1N)CN(C)CC3	-0.1	-0.3	-8.1%	-10.0	37.9*
CCN1CCCC1CNC(=O)c1cnn(-c2nccc(-c3ccccc3F)n2)c1C (configuration not stated)	nt	nt	-1.5%	nt	nt
COc1ccc(CCn2cc(C#N)c(=O)[nH]c2=O)cc1OC	-0.7	0.6	-0.1%	11.2	37.6*
Cc1cc(CNC(=O)c2cnn(-c3ncc4c(n3)-c3ccccc3CCC4)c2C2CC2)on1	nt	nt	-2.7%	nt	nt
O=C(CNC(=O)c1ccc2n[nH]nc2c1)OC(C(=O)Nc1cc(C(F)(F)F)ccc1Cl)c1ccccc1 (configuration not stated)	nt	-2.2	nt	nt	8.9
O=C(NCC1CCC2(CCN(Cc3cccn3-c3ccc(Cl)cn3)CC2)O1)c1ccccc1 (configuration not stated)	nt	nt	-5.6%	nt	nt
COc1ccccc1NC(=O)c1ccc(NC(=O)COC(=O)C(C)C)cc1	-0.2	-0.5	-2.7%	31.9	33.5*
COc1ccc(OC)c(-c2cc(C(=O)N3CCOCC3)no2)c1	0.4	-1.0	0.7%	1.9	36.8*
O=c1c(/C=C(\O)c2ccccc2)nc2ccccc2n1-c1ccccc1	?	46.6*	-0.2%	25.5	-2.6
Cc1ncc2c(c1CNS(=O)(=O)c1cccs1)CCN(C(=O)/C=C/c1cc(F)cc(F)c1)C2	nt	nt	-0.4%	nt	nt
Cc1nn2c(-c3cccc(NC(=O)c4ccc(Cl)cc4)c3)nnc2c2ccccc12	2.2	-0.5	-5.6%	7.9	42.2*
SMILES	TRPML1 agonist	TRHR agonist	GRP78 ERSR act	TRPML1 inh	TRHR PAM
CCOc1ccc(OCC)c(S(=O)(=O)N2CCOCC2)c1	-1.0	0.0	0.2%	-12.1	32.7*
COc1ccc(COC(=O)Nc2cc3c(C(F)(F)F)nn(C)c3s2)cc1	1.1	-0.4	-3.4%	11.4	30.4*
COCCn1c(C)cc(O)c(C(c2ccccc2OC)N2CCN(c3ccccc3)CC2)c1=O (configuration not stated)	1.0	-0.2	-0.5%	-2.2	45.5*
O=C(c1cscn1)N1CCOc2ccc(CN3CCC(Oc4cccnc4)CC3)cc2C1	nt	nt	-4.6%	nt	nt
N#C/C(=C\c1ccc(-c2ccc([N+](=O)[O-])cc2)o1)C(=O)Nc1nc(-c2cccs2)cs1	0.2	0.6	-0.2%	-101.0*	-3.9
CC1CCN(C2=C(NS(=O)(=O)c3ccc(Br)cc3)C(=O)c3ccccc3C2=O)CC1	-0.2	-1.3	-3.1%	-11.3	-2.9
CNC(=O)[C@@H]1C[C@H](Sc2nc3ccccc3[nH]2)CN1Cc1cccc(C(F)(F)F)c1	nt	nt	-2.9%	nt	nt
Cc1cc(C)nc(NS(=O)(=O)c2ccc(NC(=O)Cc3ccccc3)cc2)n1	-0.5	0.3	-2.5%	11.3	36.4*
CN(C)N1C(N)=C(C#N)C(c2ccsc2)C2=C1CC(C)(C)CC2=O (configuration not stated)	-0.7	-0.5	-3.4%	-29.3	6.9
Cc1ccc(NC(=O)C2(C)Cc3ccccc3C(=O)O2)c(C)c1 (configuration not stated)	0.6	0.6	7.8%	-11.8	49.6*
Cc1cc(NC(=O)c2ccc3c(c2)N(Cc2cccc(Cl)c2)C(=O)c2ccccc2S3=O)ccc1Br (configuration not stated)	-0.6	0.6	-2.8%	1.5	2.2
Cc1oc(-c2ccccc2NC(=O)C2CCC2)nc1CNC(=O)c1c(F)ccc(F)c1F	nt	nt	-5.3%	nt	nt
CCOC(=O)/C(=C/C=C1\Sc2ccccc2N1CC)C(C)=O	80.1*	80.1*	0.5%	3.5	22.3
CCN(Cc1ccncc1)Cc1ccc2c(c1)CN(C(=O)c1cccc(-n3nc(C)cc3C)c1)CCO2	nt	nt	-4.3%	nt	nt
NC(=O)C1CN(C(=O)c2nn(Cc3ccccc3)c(=O)c3ccccc23)c2ccccc2O1 (configuration not stated)	-0.7	-0.2	-3.9%	8.8	36.8*
O=C(Nc1nnc(S(=O)(=O)N2CCCCCC2)s1)c1ccc(Cl)cc1	-0.2	0.7	2.3%	20.1	36.7*!
COCCNS(=O)(=O)c1cc(OC)ccc1OC	0.3	0.9	-2.2%	2.3	-6.1
CSc1ccccc1C(=O)NCc1nc(-c2cccc(NC(=O)c3ccoc3C)c2)oc1C	nt	nt	0.0%	nt	nt
CCCN1CCc2c(sc(NC(=O)c3ccc(S(=O)(=O)N(C)c4ccccc4)cc3)c2C(=O)NC)C1	10.8	19.9	-9.3%	3.7	0.0
CCOC(=O)C1CCN(C(=O)c2ccc(N3CCCC3=O)cc2)CC1	2.7	3.1	-1.8%	20.9	34.2*
Cc1c(Cl)cccc1NC(=O)Nc1nnc(N(C)Cc2ccccc2)s1	58.3*	-0.8	-2.2%	-14.8	-2.7
CN(C)c1ccc(/C=C/C(=O)c2ccc3c(c2)OCO3)cc1	83.9*	121.4*	-0.2%	-14.1	23.5
Cn1c(-c2ccncc2)nc2cc(C(=O)N3CCCC3c3nccs3)cc(NC(=O)C3CCC3)c21 (configuration not stated)	nt	nt	-4.9%	nt	nt
Cc1cc2nc3c(=O)[nH]c(=O)nc-3n(CC(O)C(O)C(O)CO)c2cc1C (configuration not stated)	nt	nt	-4.4%	nt	nt
COc1cc(-c2cc(C)c3c(OC)ccc(OC)c3n2)cc2c1OCCN(C(=O)CCn1ccc(C)n1)C2	nt	nt	-4.0%	nt	nt
